Results as given in PubChem BioAssay (NCI).
Compounds without any hit were thinned out: in the full panel of roughly 79,000, 15% have a hit. Unmarked numbers belong to inactive results. Active and inactive are the calls of the source. Rule as the data show it: active = growth inhibition above about 70%; inactive = the rest.

assay: NCI Yeast Anticancer Drug Screen. Data for the bub3 strain (AID 167); conditions: S. cerevisiae bub3 mutant strain, hits give high values; at 50.0 µM unless noted
Outline: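 Yeast carrying a defined mutation is treated with each compound, and growth is compared with that of vehicle-exposed cells to give inhibition.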

Compared with `Cc1ccccc1NC(=O)C(=O)CC(=O)c1sc(-n2nc(-c3ccccc3)cc2-c2ccccc2)nc1C`, `COc1ccc(C(OC(=O)Oc2ccccc2)c2ccccc2)cc1` (centres undefined) is lower in growth inhibition: 2.05% for the first, -16.4% for the second.

Compared with `CC(C)N(Cc1ccccc1)S(=O)(=O)c1n[nH]c(C(C)(C)C)n1`, `CCOC(=O)C(=O)Nc1c(C)cccc1C(C)(C)C` is lower in growth inhibition: -6.75% for the first, -16.8% for the second.

Compared with `O=C(O)[C@H](Cc1ccccc1)N1C(=O)N[C@@H](Cc2ccccc2)C1=O`, `OCC[P+](c1ccccc1)(c1ccccc1)c1ccccc1` is lower in growth inhibition: 3.6% for the first, -6.05% for the second.

First: N#Cc1c(-c2ccc(Cl)cc2)c(-c2ccc(Cl)cc2)nn(CCOC(=O)CCC(=O)OCCn2nc(-c3ccc(Cl)cc3)c(-c3ccc(Cl)cc3)c(C#N)c2=O)c1=O
Second: Cc1ccc(-c2nc3ccc(Cl)cc3[nH]2)cc1
The growth inhibition of the first is lower: 4.75% for the first, 30.1% for the second.

First: O=c1c2c3c(sc2nc2n1N=C(c1ccc(Cl)cc1)CS2)CCCC3
Second: N#C/C(=C1/c2cc([N+](=O)[O-])ccc2-c2c1cc([N+](=O)[O-])cc2[N+](=O)[O-])N1CCCCC1
The growth inhibition of the first is higher: -12.1% for the first, -22.8% for the second.

First: COc1nc(NC2OC(CO)C(O)C(O)C2O)c(I)c(=O)[nH]1 (centres undefined)
Second: COc1ccccc1CN1CCCN(Cc2ccccc2OC)C1c1ccc(N(C)C)cc1
The growth inhibition of the first is lower: -4.75% for the first, 14.3% for the second.

With `O=C(CSS(=O)(=O)O)Nc1ccccc1` the growth inhibition was 9.65%.

With `CCCCCCCCCCCCCCCC[N+](C)(C)CC#N` the growth inhibition was 99.2% (active).
